From the supplement of paper PMC11732987, “Enantioselective OTUD7B fragment discovery through chemoproteomics screening and high-throughput optimisation” (Communications Chemistry, 2025)

Legend:
Assay in all cases: log2 ratio of Biotin-Ahx-Ub-VS probe labelling (fragment/DMSO); higher = less target engagement (more negative = stronger competition), active = hit call of the paper (q ≤ 0.05, log2 ratio ≤ -1)
Settings in all cases: compound concentration: 200 uM; treatment time: 3 h
USP42 = molecular target: T1, USP42 (UniProt Q9H9J4)
T1 sequence (whole entry): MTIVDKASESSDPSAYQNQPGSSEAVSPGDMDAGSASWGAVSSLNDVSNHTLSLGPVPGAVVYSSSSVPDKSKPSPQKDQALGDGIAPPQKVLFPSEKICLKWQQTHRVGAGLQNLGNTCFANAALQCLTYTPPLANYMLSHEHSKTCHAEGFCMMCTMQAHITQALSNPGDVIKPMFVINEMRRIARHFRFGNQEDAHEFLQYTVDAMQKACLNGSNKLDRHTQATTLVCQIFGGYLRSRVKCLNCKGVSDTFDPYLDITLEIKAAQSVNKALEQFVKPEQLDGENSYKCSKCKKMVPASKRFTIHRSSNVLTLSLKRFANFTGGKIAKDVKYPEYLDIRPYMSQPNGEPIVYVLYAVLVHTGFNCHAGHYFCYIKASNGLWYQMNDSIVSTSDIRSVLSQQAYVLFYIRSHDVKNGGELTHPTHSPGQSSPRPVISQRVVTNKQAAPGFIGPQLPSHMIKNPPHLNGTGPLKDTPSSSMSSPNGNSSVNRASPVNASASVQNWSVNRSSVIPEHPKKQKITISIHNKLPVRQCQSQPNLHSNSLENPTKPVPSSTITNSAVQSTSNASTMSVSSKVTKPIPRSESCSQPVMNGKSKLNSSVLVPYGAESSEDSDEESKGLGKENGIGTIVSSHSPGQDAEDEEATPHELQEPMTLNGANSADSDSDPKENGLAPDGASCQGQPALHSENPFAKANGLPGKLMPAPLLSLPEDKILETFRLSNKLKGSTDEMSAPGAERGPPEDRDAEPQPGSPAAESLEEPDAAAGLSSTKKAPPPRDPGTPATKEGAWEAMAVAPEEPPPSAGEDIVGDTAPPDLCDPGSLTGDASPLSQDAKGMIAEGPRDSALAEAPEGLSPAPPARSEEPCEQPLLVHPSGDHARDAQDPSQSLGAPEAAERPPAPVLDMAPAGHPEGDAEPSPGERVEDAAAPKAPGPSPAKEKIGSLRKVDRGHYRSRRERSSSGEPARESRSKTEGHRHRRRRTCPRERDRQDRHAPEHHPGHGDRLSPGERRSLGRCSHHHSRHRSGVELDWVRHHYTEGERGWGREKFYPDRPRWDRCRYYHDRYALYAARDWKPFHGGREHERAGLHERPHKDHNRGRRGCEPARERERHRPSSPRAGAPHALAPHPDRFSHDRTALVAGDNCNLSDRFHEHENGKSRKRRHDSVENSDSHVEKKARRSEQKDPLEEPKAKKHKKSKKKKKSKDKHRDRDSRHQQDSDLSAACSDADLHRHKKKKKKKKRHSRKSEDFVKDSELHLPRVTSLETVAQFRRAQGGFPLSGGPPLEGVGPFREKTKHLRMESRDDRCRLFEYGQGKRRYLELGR
Summary of the method: (§1)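 HEK293T lysate (495 µg per sample, in Tris/CHAPS/IGEPAL buffer with protease inhibitors) was exposed in triplicate for 3 h to fragment at 200 µM or to vehicle, then to Biotin-Ahx-Ub-VS at 0.5 µM final for 1 h. Labelled DUBs were enriched on NeutrAvidin, digested with LysC and trypsin, and analysed by diaPASEF LC-MS/MS. Spectronaut label-free quantities were normalised to the global median, and values are average log2 ratios of fragment over vehicle from an unpaired t-test. Only proteins with ≥2 unique peptides were used.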

USP46 = USP46 (UniProt P62068)
Summary of the method: as §1

USP47 = molecular target: T2, USP47 (UniProt Q96K76)
T2 sequence (whole entry): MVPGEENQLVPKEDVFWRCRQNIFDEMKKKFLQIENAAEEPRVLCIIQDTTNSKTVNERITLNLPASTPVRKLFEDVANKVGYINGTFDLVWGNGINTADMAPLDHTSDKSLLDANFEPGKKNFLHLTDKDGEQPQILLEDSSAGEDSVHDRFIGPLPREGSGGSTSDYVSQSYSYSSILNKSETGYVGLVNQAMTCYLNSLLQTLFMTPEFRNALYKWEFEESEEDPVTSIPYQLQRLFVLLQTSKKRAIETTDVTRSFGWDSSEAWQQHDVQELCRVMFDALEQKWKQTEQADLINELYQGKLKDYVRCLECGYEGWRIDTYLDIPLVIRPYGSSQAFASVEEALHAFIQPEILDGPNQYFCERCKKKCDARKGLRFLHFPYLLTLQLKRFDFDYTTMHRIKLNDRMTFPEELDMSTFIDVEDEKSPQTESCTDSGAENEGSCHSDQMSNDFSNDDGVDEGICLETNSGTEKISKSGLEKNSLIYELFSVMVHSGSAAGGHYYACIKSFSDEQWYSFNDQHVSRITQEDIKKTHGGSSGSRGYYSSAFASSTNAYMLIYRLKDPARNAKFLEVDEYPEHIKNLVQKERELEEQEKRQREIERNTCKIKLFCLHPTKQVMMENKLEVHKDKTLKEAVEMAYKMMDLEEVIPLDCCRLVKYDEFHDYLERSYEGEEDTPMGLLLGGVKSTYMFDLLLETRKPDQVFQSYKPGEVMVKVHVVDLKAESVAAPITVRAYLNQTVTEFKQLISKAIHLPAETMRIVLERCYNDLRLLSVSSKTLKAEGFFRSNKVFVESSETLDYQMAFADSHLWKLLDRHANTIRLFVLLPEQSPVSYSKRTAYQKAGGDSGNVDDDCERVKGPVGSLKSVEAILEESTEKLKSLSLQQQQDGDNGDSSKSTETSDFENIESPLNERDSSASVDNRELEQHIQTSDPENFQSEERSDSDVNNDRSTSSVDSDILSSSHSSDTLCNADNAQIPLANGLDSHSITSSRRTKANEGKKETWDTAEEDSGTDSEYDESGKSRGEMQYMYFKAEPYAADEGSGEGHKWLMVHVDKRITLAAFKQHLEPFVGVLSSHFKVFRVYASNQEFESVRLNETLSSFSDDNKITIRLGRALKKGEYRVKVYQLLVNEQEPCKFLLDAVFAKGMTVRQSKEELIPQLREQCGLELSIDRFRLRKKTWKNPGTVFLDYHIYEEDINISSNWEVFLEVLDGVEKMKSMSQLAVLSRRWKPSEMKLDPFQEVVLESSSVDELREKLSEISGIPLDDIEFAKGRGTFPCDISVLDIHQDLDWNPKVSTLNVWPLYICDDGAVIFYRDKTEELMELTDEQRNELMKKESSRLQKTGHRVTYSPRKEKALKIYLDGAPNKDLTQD
Summary of the method: as §1

USP48 = molecular target: T3, USP48 (UniProt Q86UV5)
T3 sequence (whole entry): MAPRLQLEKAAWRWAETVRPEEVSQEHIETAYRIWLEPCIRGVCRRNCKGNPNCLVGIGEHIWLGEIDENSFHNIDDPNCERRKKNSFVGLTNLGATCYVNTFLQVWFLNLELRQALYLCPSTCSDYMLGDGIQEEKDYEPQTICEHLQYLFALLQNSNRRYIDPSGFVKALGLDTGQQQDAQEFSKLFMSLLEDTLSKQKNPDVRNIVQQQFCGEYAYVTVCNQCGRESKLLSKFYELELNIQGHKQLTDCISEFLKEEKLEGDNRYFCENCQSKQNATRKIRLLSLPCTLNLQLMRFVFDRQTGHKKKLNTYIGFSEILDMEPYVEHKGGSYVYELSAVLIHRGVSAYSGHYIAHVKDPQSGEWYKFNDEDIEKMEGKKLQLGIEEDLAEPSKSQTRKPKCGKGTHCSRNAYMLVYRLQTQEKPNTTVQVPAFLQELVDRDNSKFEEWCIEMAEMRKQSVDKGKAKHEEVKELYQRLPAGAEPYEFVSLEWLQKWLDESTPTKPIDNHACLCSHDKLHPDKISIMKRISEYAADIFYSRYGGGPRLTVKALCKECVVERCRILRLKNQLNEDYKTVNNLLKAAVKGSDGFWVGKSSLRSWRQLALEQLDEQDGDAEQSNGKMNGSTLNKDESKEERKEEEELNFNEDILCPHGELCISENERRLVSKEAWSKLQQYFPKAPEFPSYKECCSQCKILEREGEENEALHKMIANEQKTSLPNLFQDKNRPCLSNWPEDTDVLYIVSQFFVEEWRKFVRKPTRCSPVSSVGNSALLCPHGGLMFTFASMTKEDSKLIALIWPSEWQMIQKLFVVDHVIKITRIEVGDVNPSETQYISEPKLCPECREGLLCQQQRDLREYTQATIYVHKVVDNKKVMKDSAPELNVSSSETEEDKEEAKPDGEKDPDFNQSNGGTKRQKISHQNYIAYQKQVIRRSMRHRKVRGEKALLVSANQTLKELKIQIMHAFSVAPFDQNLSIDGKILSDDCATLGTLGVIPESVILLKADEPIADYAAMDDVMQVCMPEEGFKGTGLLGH
Summary of the method: as §1

USP5 = molecular target: T4, USP5 (UniProt P45974)
T4 sequence (whole entry): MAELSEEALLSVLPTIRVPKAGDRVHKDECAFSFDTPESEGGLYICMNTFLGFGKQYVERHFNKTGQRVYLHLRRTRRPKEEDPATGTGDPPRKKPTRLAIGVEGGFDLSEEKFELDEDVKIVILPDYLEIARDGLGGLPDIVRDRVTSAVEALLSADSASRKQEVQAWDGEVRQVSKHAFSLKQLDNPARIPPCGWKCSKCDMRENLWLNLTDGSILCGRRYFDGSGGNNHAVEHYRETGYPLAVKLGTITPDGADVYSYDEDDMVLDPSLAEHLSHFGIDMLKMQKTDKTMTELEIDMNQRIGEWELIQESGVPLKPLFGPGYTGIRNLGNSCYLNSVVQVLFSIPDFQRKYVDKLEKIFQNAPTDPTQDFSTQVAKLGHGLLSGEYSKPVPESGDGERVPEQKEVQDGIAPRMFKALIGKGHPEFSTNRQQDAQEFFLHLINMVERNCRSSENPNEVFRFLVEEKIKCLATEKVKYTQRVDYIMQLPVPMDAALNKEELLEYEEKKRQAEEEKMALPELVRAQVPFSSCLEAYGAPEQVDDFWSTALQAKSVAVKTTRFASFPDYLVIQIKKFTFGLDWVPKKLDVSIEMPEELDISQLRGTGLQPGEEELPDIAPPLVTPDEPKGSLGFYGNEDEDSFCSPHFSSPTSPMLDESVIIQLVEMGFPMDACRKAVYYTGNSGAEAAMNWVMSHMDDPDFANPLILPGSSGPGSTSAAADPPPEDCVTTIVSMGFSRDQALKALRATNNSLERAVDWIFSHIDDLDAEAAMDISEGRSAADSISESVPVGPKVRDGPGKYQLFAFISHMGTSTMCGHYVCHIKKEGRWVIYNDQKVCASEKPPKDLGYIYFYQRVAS
Summary of the method: as §1

USP54 = USP54 (UniProt Q70EL1)
Summary of the method: as §1

USP7 = USP7 (UniProt Q93009)
Summary of the method: as §1

USP8 = molecular target: T5, USP8 (UniProt P40818)
T5 sequence (whole entry): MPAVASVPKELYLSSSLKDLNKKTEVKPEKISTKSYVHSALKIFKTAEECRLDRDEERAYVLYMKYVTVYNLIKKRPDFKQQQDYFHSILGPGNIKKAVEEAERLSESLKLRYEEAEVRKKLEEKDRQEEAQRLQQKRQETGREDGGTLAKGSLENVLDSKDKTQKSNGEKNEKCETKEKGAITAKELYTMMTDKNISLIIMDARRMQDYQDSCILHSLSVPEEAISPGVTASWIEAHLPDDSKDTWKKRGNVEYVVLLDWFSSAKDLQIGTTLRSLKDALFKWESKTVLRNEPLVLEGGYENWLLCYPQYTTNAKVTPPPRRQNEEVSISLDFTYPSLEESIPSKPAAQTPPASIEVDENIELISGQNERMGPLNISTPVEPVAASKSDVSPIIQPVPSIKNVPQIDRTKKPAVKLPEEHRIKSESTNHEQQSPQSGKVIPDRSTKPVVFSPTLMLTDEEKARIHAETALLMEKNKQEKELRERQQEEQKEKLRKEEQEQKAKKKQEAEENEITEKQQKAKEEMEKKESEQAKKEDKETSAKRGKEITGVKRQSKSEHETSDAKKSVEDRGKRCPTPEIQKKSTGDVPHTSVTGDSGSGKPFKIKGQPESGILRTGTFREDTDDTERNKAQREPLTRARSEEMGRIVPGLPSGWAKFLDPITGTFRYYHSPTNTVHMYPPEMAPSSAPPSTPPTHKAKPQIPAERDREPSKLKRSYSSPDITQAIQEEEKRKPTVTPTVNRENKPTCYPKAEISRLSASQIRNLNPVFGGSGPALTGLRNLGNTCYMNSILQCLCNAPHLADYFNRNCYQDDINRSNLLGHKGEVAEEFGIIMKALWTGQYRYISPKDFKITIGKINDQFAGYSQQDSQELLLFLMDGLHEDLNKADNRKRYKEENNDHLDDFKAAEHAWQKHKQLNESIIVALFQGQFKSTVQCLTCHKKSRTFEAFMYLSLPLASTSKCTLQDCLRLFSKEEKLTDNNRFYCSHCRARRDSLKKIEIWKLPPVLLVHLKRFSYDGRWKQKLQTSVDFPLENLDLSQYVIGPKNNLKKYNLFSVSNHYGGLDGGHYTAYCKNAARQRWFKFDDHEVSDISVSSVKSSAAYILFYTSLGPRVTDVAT
Summary of the method: as §1

Measured: log2 ratio of Biotin-Ahx-Ub-VS probe labelling

USP7, sequence (Q93009 whole entry, looked up): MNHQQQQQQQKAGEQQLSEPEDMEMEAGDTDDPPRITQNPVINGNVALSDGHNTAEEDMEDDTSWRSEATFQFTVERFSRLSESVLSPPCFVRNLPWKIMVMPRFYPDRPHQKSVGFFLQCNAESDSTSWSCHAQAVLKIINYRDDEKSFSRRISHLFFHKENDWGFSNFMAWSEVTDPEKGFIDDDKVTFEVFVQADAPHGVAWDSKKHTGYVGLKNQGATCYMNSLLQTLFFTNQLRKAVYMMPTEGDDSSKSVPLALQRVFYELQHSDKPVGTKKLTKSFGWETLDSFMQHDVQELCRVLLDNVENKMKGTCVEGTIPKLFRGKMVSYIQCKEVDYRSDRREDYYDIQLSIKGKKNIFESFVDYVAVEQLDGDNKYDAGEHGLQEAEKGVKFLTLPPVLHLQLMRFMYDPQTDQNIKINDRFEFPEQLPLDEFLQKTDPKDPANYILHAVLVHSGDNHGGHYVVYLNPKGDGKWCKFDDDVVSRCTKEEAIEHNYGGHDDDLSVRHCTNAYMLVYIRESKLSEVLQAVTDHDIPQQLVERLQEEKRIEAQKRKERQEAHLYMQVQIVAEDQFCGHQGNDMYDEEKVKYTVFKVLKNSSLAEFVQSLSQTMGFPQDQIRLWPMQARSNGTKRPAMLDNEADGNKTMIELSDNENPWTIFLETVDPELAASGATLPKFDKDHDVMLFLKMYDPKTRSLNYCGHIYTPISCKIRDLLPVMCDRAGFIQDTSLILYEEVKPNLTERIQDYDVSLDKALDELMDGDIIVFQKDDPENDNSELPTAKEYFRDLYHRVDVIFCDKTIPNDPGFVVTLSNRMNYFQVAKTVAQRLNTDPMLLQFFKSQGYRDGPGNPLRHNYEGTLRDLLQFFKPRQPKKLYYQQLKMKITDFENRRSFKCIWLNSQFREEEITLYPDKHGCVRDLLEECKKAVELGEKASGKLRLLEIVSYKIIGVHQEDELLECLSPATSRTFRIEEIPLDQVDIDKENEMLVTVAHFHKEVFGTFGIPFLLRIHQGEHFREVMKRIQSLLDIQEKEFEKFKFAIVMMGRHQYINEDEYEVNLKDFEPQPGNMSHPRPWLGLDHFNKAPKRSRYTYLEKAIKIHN
USP46, sequence (P62068 whole entry): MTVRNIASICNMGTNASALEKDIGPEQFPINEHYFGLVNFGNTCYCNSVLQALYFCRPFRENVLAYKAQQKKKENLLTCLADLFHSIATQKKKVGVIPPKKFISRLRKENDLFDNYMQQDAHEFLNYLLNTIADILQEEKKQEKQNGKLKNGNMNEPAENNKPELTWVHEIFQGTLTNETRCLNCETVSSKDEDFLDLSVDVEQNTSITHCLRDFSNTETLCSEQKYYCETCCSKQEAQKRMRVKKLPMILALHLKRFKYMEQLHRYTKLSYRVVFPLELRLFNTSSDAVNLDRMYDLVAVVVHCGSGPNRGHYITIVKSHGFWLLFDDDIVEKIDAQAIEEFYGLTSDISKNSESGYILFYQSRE
USP54, sequence (Q70EL1 whole entry): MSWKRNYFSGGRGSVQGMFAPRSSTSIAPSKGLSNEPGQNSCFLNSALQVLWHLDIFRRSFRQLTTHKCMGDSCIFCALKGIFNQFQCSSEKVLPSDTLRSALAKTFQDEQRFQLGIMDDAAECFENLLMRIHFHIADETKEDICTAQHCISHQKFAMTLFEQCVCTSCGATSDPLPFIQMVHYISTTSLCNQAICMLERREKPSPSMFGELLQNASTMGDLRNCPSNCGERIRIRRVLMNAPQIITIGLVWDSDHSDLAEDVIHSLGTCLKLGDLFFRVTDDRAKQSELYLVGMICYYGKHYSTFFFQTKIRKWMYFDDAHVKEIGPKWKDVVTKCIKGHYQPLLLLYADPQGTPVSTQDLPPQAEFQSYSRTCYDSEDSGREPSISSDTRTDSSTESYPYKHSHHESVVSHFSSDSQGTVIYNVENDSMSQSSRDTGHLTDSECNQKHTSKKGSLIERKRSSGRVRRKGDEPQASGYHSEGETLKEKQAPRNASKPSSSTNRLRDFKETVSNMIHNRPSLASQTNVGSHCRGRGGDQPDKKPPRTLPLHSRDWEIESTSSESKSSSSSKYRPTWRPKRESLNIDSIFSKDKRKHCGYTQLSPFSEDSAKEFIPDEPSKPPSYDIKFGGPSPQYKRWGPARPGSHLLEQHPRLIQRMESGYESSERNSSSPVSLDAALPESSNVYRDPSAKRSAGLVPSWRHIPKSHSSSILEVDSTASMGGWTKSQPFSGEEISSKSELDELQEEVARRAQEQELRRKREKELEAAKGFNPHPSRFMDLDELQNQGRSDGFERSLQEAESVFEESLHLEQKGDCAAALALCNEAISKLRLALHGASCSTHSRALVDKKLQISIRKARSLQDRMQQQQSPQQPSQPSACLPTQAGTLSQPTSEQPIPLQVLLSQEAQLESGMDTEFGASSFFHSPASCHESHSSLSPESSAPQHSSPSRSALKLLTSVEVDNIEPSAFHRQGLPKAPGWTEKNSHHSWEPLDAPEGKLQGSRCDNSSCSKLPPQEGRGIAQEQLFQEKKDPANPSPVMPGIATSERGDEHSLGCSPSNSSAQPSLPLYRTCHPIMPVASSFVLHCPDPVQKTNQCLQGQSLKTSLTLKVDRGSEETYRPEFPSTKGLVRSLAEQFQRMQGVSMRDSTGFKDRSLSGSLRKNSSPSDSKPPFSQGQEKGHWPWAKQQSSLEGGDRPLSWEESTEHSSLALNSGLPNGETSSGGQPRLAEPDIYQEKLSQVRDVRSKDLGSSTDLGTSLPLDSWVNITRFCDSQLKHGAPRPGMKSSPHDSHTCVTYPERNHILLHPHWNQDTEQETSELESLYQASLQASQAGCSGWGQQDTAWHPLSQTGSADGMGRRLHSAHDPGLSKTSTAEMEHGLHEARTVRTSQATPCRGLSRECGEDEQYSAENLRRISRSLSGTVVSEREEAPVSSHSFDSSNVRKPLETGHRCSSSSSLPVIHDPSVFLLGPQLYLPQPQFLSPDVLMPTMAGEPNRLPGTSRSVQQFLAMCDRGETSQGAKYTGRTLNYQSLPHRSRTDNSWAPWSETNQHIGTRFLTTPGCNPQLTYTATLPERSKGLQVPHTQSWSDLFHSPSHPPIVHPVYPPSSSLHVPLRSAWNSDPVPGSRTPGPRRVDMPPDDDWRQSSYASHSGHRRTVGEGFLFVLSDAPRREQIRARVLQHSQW

O=C(CCl)NC1CCN(C(=O)C2CCCCC2)CC1
inactive: USP42 0.471 | USP46 0.262 | USP47 0.301 | USP48 0.136 | USP5 -0.157 | USP54 0.282 | USP7 -0.045 | USP8 0.139
